Bioassay records (PubChem)
SW480 rereplic: DNA re-replication induction in SW480 cells; SW480 DNA re-replication, Hoechst DNA content imaging, 48 h; Potency, µM (top dose mostly 46.1 µM), for inactives: at the highest dose re-replication activation, usual class: activators; 1.8% of 340,000 active; also: % of control where 0% means no effect; nearly all actives have a fitted effect of over 55% in size
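DNA re-replication was detected as more nuclei of elevated Hoechst intensity after 48 hr exposure to compound (23 nL pinned per well of 250 cells).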
KB-V1 MDR tox: KB-V1 MDR subline cytotoxicity | KB-V1 MDR cells viability, CellTiter-Glo, 72 h | Potency, µM (top dose mostly 46.1 µM), most hits filed as cytotoxic | 3.4% of 400,000 active | AID 1347076; also: % is scaled to controls: 0 for no effect and ±100 for the full control effect; nearly all actives have a fitted effect of over 60% in size
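Luminescent ATP read-out (CellTiter-Glo, 10 min) measures survival of drug-selected KB-V1 MDR cells after 72 h, 37 degrees C compound exposure. Medium: phenol-red-free DMEM, 10% FBS. Values from fitted concentration-response curves.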
HT1080 IDH1KD tx: HT-1080 IDH1 knockdown cell toxicity (counter line); HT-1080 IDH1 knockdown viability, ATP luminescence, 48 h; Potency, µM (series often up to 46.1 µM), without a hit: at the highest dose activity, negative = toxicity, usual class: cytotoxic; 2% of 360,000 active;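 also: 0% = DMSO wells and -100% = cell-free medium wells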
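Using the IDH1-knockdown HT-1080 line run in the same batch and compound series as the NT line, viability after 48 h at 37 °C was determined by CellTiter-Glo luminescence and expressed as % activity.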
HT1080NT lethal: kills 2HG-producing HT-1080-NT fibrosarcoma cells | AID 686970 | 1.6% of 360,000 active | HT-1080-NT fibrosarcoma viability, CellTiter-Glo ATP luminescence, 48 h | Potency, µM (highest dose often 46.1 µM), for the others: at the top dose activity, negative = less viability, usual class: cytotoxic;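 also: NT is the 2HG producing partner of a matched IDH1 knockdown line; 0% = DMSO-treated cells and -100% = media-only wells without cells; nearly all actives have a fitted effect of over 55% in size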
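A 48-hour cytotoxicity screen used HT-1080-NT cells plated 2 hours before compound delivery. ATP-based CellTiter-Glo luminescence measured viability, normalized to DMSO and no-cell controls.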
KB-3-1 cytotox: kills parental KB-3-1 adenocarcinoma cells. KB-3-1 viability, CellTiter-Glo ATP luminescence, 72 h. Potency, µM (doses to about 46.1 µM), usual class: cytotoxic. 1.4% of 400,000 active; also: % is scaled to controls: 0 for no effect and ±100 for the full control effect; nearly all actives have a fitted effect of over 60% in size
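KB-3-1 cells, DMEM (no phenol red) + 10% FBS; compound by pin transfer, 72 h, 37 °C. Readout: CellTiter-Glo luminescence after 10 min. Data normalized, curve-fitted.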
MCF10A rereplic: induces DNA re-replication in MCF 10a normal breast cells. MCF 10A DNA re-replication, Hoechst nuclear intensity, 48 h. Potency, µM (series often up to 46.1 µM), for the others: at the highest dose activity, positive = re-replication, most hits filed as activators. 2.9% of 350,000 active. AID 624296; also: % of control where 0% means no effect; nearly all actives have a fitted effect of over 50% in size
* = called active by the depositor; i = inactive; ? = inconclusive; / = no result shown; [ ] = remark or other dose. This is a sample that favours compounds with a hit; in the whole collection about 8% have one here. Calls follow the shape of the dose curve; as a rule, active = well fitted curve in the direction sought with a large enough effect; inconclusive = small, poorly fitted or top-dose-only effect, or another doubt; inactive = no such curve, though single readings can be large; an effect the other way counts as inactive or inconclusive. Potency is read from the fitted curve at half-maximal effect.

SMILES | SW480 rereplic | KB-V1 MDR tox | HT1080 IDH1KD tx | HT1080NT lethal | KB-3-1 cytotox | MCF10A rereplic
COc1cc(C(=O)Nc2ccc(-c3nnc(-c4ccco4)o3)cc2)cc(OC)c1OC | -2% | ? | 5% | -1% | i | ?
O=C(CSc1nnc(-c2ccco2)c(-c2ccco2)n1)Nc1ccccc1 | -9% | i | -1% | -5% | i | 8%
CN1CCN(C2=Cc3cc(Cl)ccc3Sc3cc(F)ccc32)CC1 | ? | 18µM* | ? | ? | ? | 13µM*
COc1ccc(-c2nc3ccc(NS(=O)(=O)c4ccc(Cl)cc4)cc3o2)cc1 | / | i | / | / | i | /
CCOC(=O)c1[nH]c2c(c1Cc1ccccc1OC)C(=O)CC(c1ccc(OCC)cc1)C2 (centres undefined) | / | i | / | / | i | /
CCC(C)NC(=O)CSc1ccc(NC(C)=O)cc1 (centres undefined) | -4% | i | 4% | 6% | i | -1%
CNC(=O)CSc1nc2cc(S(=O)(=O)Nc3ccccc3OC)ccc2o1 | 0% | i | -9% | 2% | i | ?
O=C(NC1CCCC1)c1cccc2c1C(=O)c1ccc(/C=C/c3ccccc3)cc1S2(=O)=O | 17% | i | 1% | 3% | ? | 2%
CCOC(=O)c1ccc(OCC2c3cc(OC)c(OC)cc3CCN2C(=O)Cc2ccc(OC)c(OC)c2)cc1 (centres undefined) | / | i | / | / | i | /
CCCN1CCN(CCCNC(=O)c2cc3c(s2)-c2ccccc2OC3)CC1 | ? | ? | ? | 23µM* | i | 3%
c1ccc(-n2cnc3cc(NCc4ccccn4)ccc32)cc1 | 21µM* | i | 1% | -1% | i | 5.8µM*
CCCC(=O)Nc1cc(C(=O)NCc2ccccc2)ccc1S(=O)(=O)c1ccc(Cl)cc1 | / | i | / | / | i | /
Cn1c(N2CCOCC2)c(/C=N/OC(=O)c2ccc(F)cc2)c2ccccc21 | ? | ? | 3.2µM* | 2.8µM* | 4.1µM* | 27%
Cc1ccc(C(=O)n2nc(C)c(S(=O)(=O)N3CCCCCC3)c2C)cc1 | / | i | / | / | i | /
Fc1ccccc1-c1ccc(/C=N/Nc2nc3ccccc3[nH]2)o1 | ? | ? | 26µM* | ? | ? | 18µM*
COc1cc(OC)cc(-c2c(-c3ccc(F)cc3)c3cc(-c4ccc5[nH]ccc5c4)ccc3n2C)c1 | ? | 21µM* | -7% | -7% | i | 11%
CN(CC(=O)Nc1c(Cl)cccc1Cl)C(=O)c1ccccc1-c1nc2ccccc2s1 | 3% | 8.2µM* | -10% | -6% | i | 4%
O=C(Nc1ccccc1)Nc1nnc(-c2ccncc2)s1 | / | ? | / | / | 18µM* | /
O=C(/C(=C/c1ccc(Cl)cc1)c1nc2ccccc2[nH]1)c1cccs1 | ? | ? | 16µM* | 16µM* | i | 5.2µM*
Cc1ccc(OCCN2CCN(C(=O)CCC(=O)Nc3nnc(CC(C)C)s3)CC2)cc1 | -1% | 8.2µM* | 9.2µM* | ? | ? | ?
COc1cc(/C=C2\CC/C(=C\c3cc(OC)c(OC)c(OC)c3)C2=O)cc(OC)c1OC | ? | i | -3% | -4% | i | 5.8µM*
COc1ccc(-c2csc3ncnc(Nc4cccc(OC)c4)c23)cc1 | / | i | / | / | i | /
NC(=S)N/N=C/c1c(O)c(Br)cc2oc3c(c12)CCCC3 | 18µM* | ? | -23% | -22% | 21µM* | ?
NS(=O)(=O)c1ccc(N=Nc2cc3ccccc3c(C(=O)O)c2O)cc1 | / | i | / | / | i | /
Cc1nc2nncn2c(Nc2ccc(F)cc2)c1C | / | i | / | / | i | /
SMILES | SW480 rereplic | KB-V1 MDR tox | HT1080 IDH1KD tx | HT1080NT lethal | KB-3-1 cytotox | MCF10A rereplic
Cc1c(C(=O)N2CC(C)OC(C)C2)sc2nc(-c3ccc(F)cc3)cn12 (centres undefined) | -3% | 8.2µM* | -4% | 19% | ? | -8%
NC(=O)c1cc(-c2ccccc2)sc1NC(=O)CN1CCCCC1 | 2% | i | 15µM* | ? | i | ?
COc1ccc(C)cc1NC(=O)c1ccc2c(c1)nnn2C1CCCC1 | / | i | / | / | i | /
Cc1ccc(CNC(=O)Cc2ccc(-n3c(=O)[nH]c4ccsc4c3=O)cc2)cc1 | 6.5µM* | i | 4.1µM* | 3.7µM* | 1.3µM* | 2.1µM*
Cc1cccc2cc3c(N)c(C(=O)N4CCOCC4)sc3nc12 | 3.5µM* | 3.7µM* | ? | ? | 2.9µM* | 4.1µM*
Cc1ccc(NS(=O)(=O)c2ccc3c(c2)N(C)C(=O)CC(=O)N3C)cc1Cl | / | ? | / | / | i | /
CC1=C(/C=C/C(C)=C/C=C/C(C)=C/C(=O)Oc2c(C)c(C)c3c(c2C)CC[C@@](C)(CCC[C@H](C)CCC[C@H](C)CCCC(C)C)O3)C(C)(C)CCC1 | 6% | / | / | / | / | 14%
Cc1cc(C)cc(Oc2nc3c(c(=O)n(C)c(=O)n3C)n2Cc2ccc(F)cc2)c1 | / | i | / | / | i | /
CCOC(=O)c1c(N)n(-c2ccc(C)c(C)c2)c2nc3ccccc3nc12 | / | i | / | / | i | /
CCCn1c(=NC(=O)c2ccncc2)c(C#N)cc2c(=O)n3cccc(C)c3nc21 | 27% | i | 5% | 3% | i | -3%
CC(C)(C)c1ccc(OCCn2cc(C(=O)c3ccco3)c3ccccc32)cc1 | / | i | / | / | i | /
CCc1ccc(C2C(C(=O)Nc3ccccc3OC)=C(C)Nc3nc(SCc4ccccc4)nn32)cc1 (centres undefined) | / | i | / | / | i | /
CCOC(=O)c1cnc2c(C(F)(F)F)cccc2c1Nc1cccc(C(=O)OC)c1 | / | i | / | / | i | /
COc1ccc(C(=O)CSc2nnc(-c3ccco3)n2C)cc1 | -7% | i | 0% | -14% | i | -2%
COc1cc(NC(=O)CSc2cc(=O)n(C)c3ccccc23)cc(OC)c1OC | / | i | / | / | i | /
COc1ccc(S(=O)(=O)Nc2ccccc2OC)cc1NC(=O)CC1CC2CCC1C2 (centres undefined) | 5% | 21µM* | -9% | -12% | i | ?
OC(CN1CCCCC1)Cn1c2ccc(Cl)cc2c2cc(Cl)ccc21 (centres undefined) | ? | ? | ? | 21µM* | ? | ?
CCOC(=O)c1ccccc1NC(=O)COC(=O)C(CC(C)C)NC(N)=O (centres undefined) | 1% | i | 0% | 2% | i | 0.92µM*
O[C@@H]1CO[C@H]2[C@@H]1OC[C@@H]2O | -6% | / | / | / | / | -3%
CCN(N=O)c1ccc(C=C2C=Cc3ccccc32)cc1 | -4% | 21µM* | 11% | 7% | i | ?
Cc1cc(-c2nc3cc(F)ccc3s2)ccc1N | 18µM* | 18µM* | -32% | -10% | ? | 10µM*
CCc1ccc(C(=O)c2cn(CC(=O)Nc3ccc(OC)c(OC)c3)c3ccc(C)cc3c2=O)cc1 | / | i | / | / | i | /
Cc1ccc(/C=N\Nc2nc3ccc(Cl)cc3[nH]2)o1 | -3%[9.22 µM] | i | -14% | -10% | i | ?
O=C(CN1C(=O)/C(=C\c2ccccc2Br)Oc2ccccc21)NCCCN1CCOCC1 | -4% | i | -6% | -15% | i | 8%
